Results as given in PubChem BioAssay AID485395 (ICCB-Longwood Screening Facility, Harvard Medical School, 2010).
Out of some 120,000 compounds screened, about 55 (0.05%) were called active. Cut-off read from the data, not from the text of the source: active = inhibition above about 25% (passing the limit was not always enough); inactive = the rest. Only a selection was taken, and actives are over-represented in it overall.

test system: replicative DNA helicase (DnaC/DnaB), Staphylococcus aureus; test: S. aureus DnaC helicase unwinding inhibition – biochemical, fluorescence unwinding readout, primary screen (AID 485395);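 note: 0% = mean of negative control wells and 100% = mean of positive control wells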; settings: purified S. aureus helicase, fluorescence unwinding assay; active compounds read high; concentration not given here

Row | SMILES | inhibition
1 | CN(Cc1ccccc1)S(=O)(=O)c1ccc2c3c(cccc13)C(=O)N2 | 5% (inactive)
2 | CCc1cccc2c(C3=Nn4cnnc4SC3c3ccccc3)c[nH]c12 (configuration not stated) | 16% (inactive)
3 | CCc1ccccc1NC(=O)Cn1ncc2c(=O)oc3ccccc3c21 | 4% (inactive)
4 | Cc1nc(SCC(=O)N2CCCC2)c2c(=O)n(C)c(=O)n(C)c2n1 | 0% (inactive)
5 | CC(=O)Nc1ccc(NC2SC(=O)NC2=O)cc1 (configuration not stated) | 7% (inactive)
6 | Cc1ccc(CN(C)C(=O)c2n[nH]c3ccccc23)o1 | -4% (inactive)
7 | CCn1nc(C(=O)OCCCCN2C(=O)c3ccccc3C2=O)c2ccccc2c1=O | -20% (inactive)
8 | N#Cc1ccc(OCC(=O)N2CCN(c3ccc(O)cc3)CC2)cc1 | 12% (inactive)
9 | O=C1NC(c2ccccn2)Nc2sc3c(c21)CCCC3 (configuration not stated) | 9% (inactive)
10 | CC(C)Cc1nnc(N)s1 | 5% (inactive)
11 | COCCN1Cc2cccc(C(=O)NCc3ccco3)c2C1=O | -9% (inactive)
12 | Cc1noc(C)c1COC(=O)c1cccc(S(=O)(=O)N(C)C2CCCCC2)c1 | -11% (inactive)
13 | CCS(=O)(=O)N1CCC(C(=O)OCC(=O)c2cc(C)n(C(C)C)c2C)CC1 | -5% (inactive)
14 | Cc1cn2ccccc2c1P(=Nc1ccccc1)(N1CCOCC1)N1CCOCC1 | 7% (inactive)
15 | CC1CCCCN1S(=O)(=O)c1ccc(I)cc1 (configuration not stated) | 17% (inactive)
16 | CCc1ccc(C(=O)C(C)Sc2nnc(-c3ccccc3)o2)cc1 (configuration not stated) | -5% (inactive)
17 | NNC(=O)CNC(=O)c1cccc2ccccc12 | 17% (inactive)
18 | CCOc1ccc2nc(NC(=O)c3ccccc3OC)sc2c1 | -8% (inactive)
19 | Cn1nc(NCc2ccc(Cl)cc2)c(=O)n(C)c1=O | -8% (inactive)
20 | CC1CCC(C(=O)NC(C(=O)N2CCN(Cc3ccccc3)CC2)C(C)C)CC1 (configuration not stated) | 0% (inactive)
21 | Cc1ccc(OCCn2cc(/C=C3/C(=O)Nc4cc(Cl)ccc43)c3ccccc32)cc1C | -483% (inactive)
22 | Cc1nn(C)c(Cl)c1S(N)(=O)=O | 8% (inactive)
23 | CC1CC(=O)Nc2ccccc2N1C(=O)CSc1ccc2c(c1)OCCCO2 (configuration not stated) | 15% (inactive)

Row | SMILES | inhibition
24 | O=C(O)c1cccc(S(=O)(=O)NCC(F)(F)F)c1 | 18% (inactive)
25 | CCOc1ccc(NC(=O)Cn2c(=O)n(CC(=O)NC3CCCC3)c(=O)c3ccccc32)cc1 | -11% (inactive)
26 | O=C(Cc1c(F)cccc1Cl)OCc1ncc(-c2ccccc2)o1 | -4% (inactive)
27 | Cc1nn(Cc2ccc(Cl)cc2)c(C)c1NC(=O)COCc1cc(-c2cccs2)on1 | -15% (inactive)
28 | CN(C)c1ccc(NC(=O)CSc2nnc(C3CC3)n2N)cc1 | -15% (inactive)
29 | CCOC(=O)N1CCC(NC(=O)Cn2ncc3c(=O)oc4ccc(C)cc4c32)CC1 | 14% (inactive)
30 | O=C(O)c1cccc(N2C(=O)/C(=C\c3ccc4c(c3)OCO4)SC2=S)c1 | 15% (inactive)
31 | CC(C)CCSc1nc2ccccc2n1CN1CCN(S(=O)(=O)c2ccc(Cl)cc2)CC1 | 3% (inactive)
32 | CCC(Sc1nnc(-c2cc3occc3n2C)n1-c1ccccc1C)C(=O)Nc1ccc(C)cc1 (configuration not stated) | 10% (inactive)
33 | Cc1nc2ncnn2c(C)c1CCC(=O)N(Cc1cccnc1)c1ccc2c(c1)OCO2 | -82% (inactive)
34 | CCOc1ccc(CCNC(=O)Nc2ccc(C)c(C)c2)cc1OCC | -3% (inactive)
35 | OCc1nc2ccccc2n1CC1CC1(Cl)Cl (configuration not stated) | -17% (inactive)
36 | COc1cccc(N=Nc2c(O)[nH]c(=O)[nH]c2=O)c1 | 7% (inactive)
37 | [O-][n+]1ccccc1SC1=COCCC1 | 8% (inactive)
38 | CCc1n[nH]c(=S)n1/N=C1\C(=O)N(CC(C)C)c2ccccc21 | 1% (inactive)
39 | Cc1ccc2[nH]c(=O)c3cc(C(=O)N4CCCc5ccccc54)sc3c2c1 | 8% (inactive)
40 | COc1ccc(C(CC(=O)O)NS(=O)(=O)c2ccccc2F)cc1OC (configuration not stated) | -3% (inactive)
41 | Cc1ccc(SCc2nnc(-c3c(-c4ccccc4)noc3C)o2)cc1C | -11% (inactive)
42 | Cc1cc(=O)n(-c2cccc(C(F)(F)F)c2)[nH]1 | -1% (inactive)
43 | CC(=O)Nc1nonc1Nc1csc(CC#N)n1 | -1% (inactive)
44 | Cc1cc(F)ccc1S(=O)(=O)Nc1ccccc1C(=O)OCC(=O)N1CCCC1=O | 4% (inactive)
45 | O=C(COC(=O)C12CC3CC(CC(Br)(C3)C1)C2)NC1CC1 | 8% (inactive)
46 | O=C(N/N=C/c1c(-c2ccccc2)nc2sccn12)c1ccc2ccccc2n1 | 15% (inactive)

Row | SMILES | inhibition
47 | O=C(CSc1ccc2nnc(-c3cccc(F)c3)n2n1)NCc1ccccc1 | -3% (inactive)
48 | O=C(NCC1CCCO1)c1ccc2c(=O)n3c(nc2c1)CCCCC3 (configuration not stated) | 2% (inactive)
49 | Cc1nc(Nc2nc3ccccc3o2)ncc1C(=O)Nc1ccccc1 | 24% (inactive)
50 | COc1ccccc1/C=C1\SC(=O)N(c2ccccc2)C1=O | -8% (inactive)
51 | CC1=Nc2nc(N3CC(C)OC(C)C3)c(C#N)c3c4c(nc(c23)N1)N(c1ccccc1)C(=O)C4 (configuration not stated) | 54% (active)
52 | O=C(COC(=O)C1CC1)c1ccccc1Br | -9% (inactive)
53 | CC1(C)CC(NS(C)(=O)=O)CC(C)(C)N1O | 20% (inactive)
54 | COc1cc(OC)c(OC)cc1CN1CCN(c2ccccc2F)CC1 | 10% (inactive)
55 | COC(CNC(=O)C1CCC(CNS(=O)(=O)c2ccc(C)cc2)CC1)OC (configuration not stated) | 9% (inactive)
56 | COCC(C)n1c(C)cc(C2=NNC(=Nc3ccc(F)cc3F)SC2)c1C (configuration not stated) | 16% (inactive)
57 | NC(=O)CN1CCN(Cc2cccc3ccccc23)CC1 | 3% (inactive)
58 | Cc1noc(N)c1C(=O)OCc1ccc(COC(=O)c2c(C)noc2N)cc1 | -28% (inactive)
59 | Cc1ccc(-n2nc(C)c(C(=O)N(Cc3ccccc3)C(C)C)c2-n2cccc2)cc1 | 22% (inactive)
60 | Cc1c(/C=N/NC(N)=S)c2ccccc2n1C | -2% (inactive)
61 | O=C1CCC(C(=O)NN2C(=O)c3cccc4cccc(c34)C2=O)=NN1 | 10% (inactive)
62 | Cc1cc(C(=O)N2CCC(C)CC2)c(C)n1-c1ccc(F)cc1 | 23% (inactive)
63 | CN1C2=C(C(=O)CCC2)C(c2ccc(O)c(Cl)c2)C2=C1CCCC2=O | 10% (inactive)
64 | O=C(Nc1cccc(C(F)(F)F)c1)/C(=C\c1cccnc1)NC(=O)c1cccs1 | -22% (inactive)
65 | COC(=O)c1sc(NC(=O)Cn2cnc3sccc3c2=O)c(C(=O)OC)c1C | -7% (inactive)
66 | COc1ccccc1N=Cc1c(O)n(-c2ccccc2OC)c(=O)[nH]c1=O | 8% (inactive)
67 | O=S1(=O)CCC(n2nnnc2-c2ccc(Cl)cc2)C1 (configuration not stated) | 13% (inactive)
